Assay results as given in ChEMBL document CHEMBL3988442, “University of Dundee, Small-Polar-MMV Screening Library” (2021).
Among all 69,000 compounds or so, about 1,000 (1.4%) showed an effect of 50% or more. The full list was thinned out, with strong results kept by preference.

Test system: Leishmania donovani
Assay: Leishmania intramacrophage assay
Assay type: functional, organism-based
Parameters: scale not given: in the data most compounds retested in dose-response had high values

`Cc1ccc(OCC(=O)N(C)Cc2cccc(F)c2)cn1` was tested, and the “Percent Effect” value (30.3 µM, […]) was 34.51%.

`O=C(CCN1CCOCC1)NC1CCCN(CC2CCCCC2)C1` (stereo not given) was tested, and the “Percent Effect” value (30.3 µM, […]) was 10.41%.

With `CSC(C)(C)CNC(=O)NC1CCN(CC2CC2)C1` (stereo not given) the “Percent Effect” value (30.3 µM, […]) was 2.957%.

`NC(=O)C1CCN(C(=O)NC2CCN(CC3CCCC3)C2)CC1` (stereo not given) was tested, and the “Percent Effect” value (30.3 µM, […]) was 54.02%.

In the case of `O=C(NC1CCN(CC2CC2)C1)N1CCC(OC2CCCCC2)CC1` (stereo not given), the “Percent Effect” value (30.3 µM, […]) is reported as 53.02%.

`O=C(CCN1CCCCO1)NC1CCCN(CC2CCCCC2)C1` (stereo not given) was tested, and the “Percent Effect” value (30.3 µM, […]) was -1.788%.

`O=C(NC1CCN(CC2CCCC2)C1)N1CCC(OCC2CC2)CC1` (stereo not given) was tested, and the “Percent Effect” value (30.3 µM, […]) was 32.77%.

With `COc1ncccc1C(=O)N1CCCC1c1c(C)n[nH]c1C` (stereo not given) the “Percent Effect” value (30.3 µM, […]) was 18%.

In the case of `Cc1noc(C2CCCN(C(=O)CCCNc3ncccn3)C2)n1` (stereo not given), the “Percent Effect” value (30 µM) is reported as -32%.

In the case of `CN(CC(=O)N1CCN(c2ncccn2)CC1)c1ccc(Cl)cn1`, the “Percent Effect” value (30 µM, 30.03 µM) is reported as 26.44%.

In the case of `O=C(O)c1ccccc1C1CCN(Cc2ccc(-c3cc[nH]n3)o2)C1` (stereo not given), the “Percent Effect” value (30.3 µM, […]) is reported as 8.649%.

In the case of `O=C(O)c1ccc(C2CCCN(Cc3ccc(-c4cc[nH]n4)o3)C2)cc1` (stereo not given), the “Percent Effect” value (30.3 µM, […]) is reported as 54.21%.

In the case of `O=C(O)c1ccc(CC2CCN(Cc3ccc(-c4cc[nH]n4)o3)C2)cc1` (stereo not given), the “Percent Effect” value (30.3 µM, […]) is reported as -33.6%.

`CNC(=O)CNC(=O)Nc1ccc(Br)c(F)c1` was tested, and the “Percent Effect” value (30.3 µM, […]) was -0.911%.

`CCOc1ccc2ccccc2c1CNCC1CCNCC1.Cl.Cl` was tested, and the “Percent Effect” value (30.3 µM, […]) was 87.01%.

`CCOc1ccc2ccccc2c1CNCC1CCS(=O)(=O)C1.Cl` (stereo not given) was tested, and the “Percent Effect” value (30.3 µM, […]) was -4.478%.

For `COc1ccc2ccccc2c1CNCC1CCS(=O)(=O)C1.Cl` (stereo not given), the “Percent Effect” value (30.3 µM, […]) was -2.378%.

`CN(C)C(=O)COC1COC2(CCN(S(C)(=O)=O)CC2)C1` (stereo not given) was tested, and the “Percent Effect” value (30 µM, 30.03 µM) was 8.131%.

For `COc1ccc(-c2noc([C@@H](C)NS(=O)(=O)CC(C)C)c2C(=O)O)cc1`, the “Percent Effect” value (30.3 µM, […]) was 14.82%.

`OCc1ccncc1NCc1cnc(-c2ccccn2)s1` was tested, and the “Percent Effect” value (30.3 µM, […]) was 26.01%.

With `Cc1nn(CC(=O)NCCc2ccncc2)c(=O)n1Cc1ccccc1` the “Percent Effect” value (30.3 µM, […]) was 4.169%.

For `C=C(C)COc1cccc(CNCCc2nc(N)cc(O)n2)c1`, the “Percent Effect” value (30.3 µM, […]) was 10.98%.

For `CCOCc1ccc(NC(=O)N2CCOC3(CCC3)C2)cc1`, the “Percent Effect” value (30.3 µM, […]) was -4.354%.

With `Cc1ccc(C(=O)O)cc1CNC(=O)CN1CC[C@](C)(O)C(C)(C)C1` the “Percent Effect” value (30.3 µM, […]) was 62.04%.

With `CC1(C)CN(CC(=O)NCc2ccccc2F)C[C@]1(C)O` the “Percent Effect” value (30.3 µM, […]) was 15.59%.

With `Cc1ccc(C(=O)O)cc1CNC(=O)CN1CC(C)(C)[C@@](C)(O)C1` the “Percent Effect” value (30.3 µM, […]) was 14.97%.

With `Cn1ccnc1Sc1ccc(S(N)(=O)=O)cn1` the “Percent Effect” value (30.3 µM, […]) was -16.43%.

`CN1CCN(S(=O)(=O)c2ccc(Sc3nccn3C)nc2)CC1` was tested, and the “Percent Effect” value (30.3 µM, […]) was 0.3902%.

For `Cl.Cn1ccnc1Sc1ccc(N)cn1`, the “Percent Effect” value (30.3 µM, […]) was 50.34%.

For `COC(=O)CC1C(=O)NCCN1c1nc2c(s1)c(C)nn2C` (stereo not given), the “Percent Effect” value (30.3 µM, […]) was 6.396%.

`COc1ccc2c(O)c(NC(=O)NCC3CC3)cnc2c1` was tested, and the “Percent Effect” value (30 µM, 30.03 µM) was -30.24%.

`NC(=O)c1ccc(CN2C(=O)C3(CCNCC3)Nc3ccccc32)cc1` was tested, and the “Percent Effect” value (30.3 µM, […]) was 29.82%.

With `C=Cc1ccc(CN2C(=O)C3(CCNCC3)Nc3ccccc32)cc1` the “Percent Effect” value (30.3 µM, […]) was 98.05%.

With `Cl.O=C1CC2(CCNCC2)C(=O)N1Cc1ccc(F)cc1` the “Percent Effect” value (30.3 µM, […]) was 26.47%.

`N#Cc1cccc(CN2C(=O)C3(CCNCC3)Nc3ccccc32)c1` was tested, and the “Percent Effect” value (30.3 µM, […]) was 37.63%.

In the case of `CC(C)c1ccc(CN2C(=O)C3(CCNCC3)Nc3ccccc32)cc1`, the “Percent Effect” value (30.3 µM, […]) is reported as 100.4%.

In the case of `C=Cc1ccc(CN2CCCC3(CNC(=O)c4ccccc4O3)C2)cc1` (stereo not given), the “Percent Effect” value (30.3 µM, […]) is reported as -7.721%.

For `O=C(O)C(F)(F)F.O=S(=O)(N[C@@H]1CCO[C@]2(CCN(CC3CCOCC3)C2)C1)C1CC1`, the “Percent Effect” value (30.3 µM, […]) was 12.64%.

In the case of `Cn1cccc1C(=O)NCc1cn2c(n1)CN(Cc1cccnc1)CC2.O=C(O)C(F)(F)F.O=C(O)C(F)(F)F`, the “Percent Effect” value (30.3 µM, […]) is reported as 5.106%.

With `Cn1cc(C(=O)NCc2cn3c(n2)CN(Cc2ccccn2)CC3)cn1.O=C(O)C(F)(F)F.O=C(O)C(F)(F)F` the “Percent Effect” value (30 µM, 30.03 µM) was 26.85%.

For `Cn1cccc1C(=O)NCc1cn2c(n1)CN(Cc1ccccn1)CC2.O=C(O)C(F)(F)F.O=C(O)C(F)(F)F`, the “Percent Effect” value (30.3 µM, […]) was 52.64%.

For `O=C(c1cccc2[nH]ccc12)N1CCC2(CCOC2)C1` (stereo not given), the “Percent Effect” value (30.3 µM, […]) was 24.57%.

For `Cc1cnc(N2CCOCC3(CCN(c4ccccn4)C3)C2)nc1.O=C(O)C(F)(F)F.O=C(O)C(F)(F)F` (stereo not given), the “Percent Effect” value (30.3 µM, […]) was -8.514%.

With `CCc1c(C)sc2nc3n(CCN(C)C)nc(SC)n3c(=O)c12` the “Percent Effect” value (30.3 µM, […]) was 24.34%.

In the case of `CCc1c(C)sc2nc3n(CCN4CCOCC4)nc(SC)n3c(=O)c12`, the “Percent Effect” value (30.3 µM, […]) is reported as 9.764%.

`CCc1c(C)sc2nc3n(CCN4CCCCC4)nc(SC)n3c(=O)c12` was tested, and the “Percent Effect” value (30.3 µM, […]) was 50.52%.

For `CCn1cc(Br)c(C(=O)NCc2cccnc2)n1`, the “Percent Effect” value (30 µM, 30.03 µM) was 0.8694%.

In the case of `N#Cc1cnc(N2CCC3(CC2)OCCO3)nc1N`, the “Percent Effect” value (30.3 µM, […]) is reported as 39.63%.

With `Cc1cccc(-c2noc(CN3CCC(N4CCNC4=O)CC3)n2)c1` the “Percent Effect” value (30 µM, 30.03 µM) was 37%.

With `O=C1NCCN1C1CCN(Cc2nc(-c3ccccc3)no2)CC1` the “Percent Effect” value (30 µM) was 51.92%.

`O=C1NCCN1C1CCN(Cc2nc(-c3ccoc3)no2)CC1` was tested, and the “Percent Effect” value (30 µM, 30.03 µM) was 14.49%.

In the case of `Cc1ccc(-c2noc(CN3CCC(N4CCNC4=O)CC3)n2)cc1`, the “Percent Effect” value (30 µM) is reported as 33.86%.

`Cc1ccccc1-c1noc(CN2CCC(N3CCNC3=O)CC2)n1` was tested, and the “Percent Effect” value (30 µM) was 45.33%.

In the case of `O=C1NCCN1C1CCN(Cc2nc(-c3ccsc3)no2)CC1`, the “Percent Effect” value (30 µM) is reported as 51.47%.

`NC(=O)C1CCCN1C(=O)c1cccc2c1OCO2` (stereo not given) was tested, and the “Percent Effect” value (30.3 µM, […]) was -0.4744%.

`CCC(NC(=O)C1CC1)c1ccccc1OCC(=O)N1CCCC1` (stereo not given) was tested, and the “Percent Effect” value (30 µM) was -1.247%.

For `CNC(=O)C1CN(C)CCN(C(=O)CCn2nnc3ccccc32)C1` (stereo not given), the “Percent Effect” value (30.3 µM, […]) was 12.96%.

`CN(C)c1ccc(C2CC(=O)Nc3c2cnn3Cc2ccco2)cc1` (stereo not given) was tested, and the “Percent Effect” value (30.3 µM, […]) was 7.757%.

For `Cc1nc(C2CCNCC2)cc(N(C)CCc2cn[nH]c2)n1`, the “Percent Effect” value (30.3 µM, […]) was 2.569%.

In the case of `CN(Cc1cc2cc(F)ccc2[nH]1)c1cc(C2CCCNC2)ncn1` (stereo not given), the “Percent Effect” value (30.3 µM, […]) is reported as 78.22%.

In the case of `CCN(Cc1c(F)cccc1Cl)c1cc(C2CCNCC2)nc(C)n1`, the “Percent Effect” value (30.3 µM, […]) is reported as 100.4%.

In the case of `COc1ccc2[nH]c(CNc3cc(C4CCNCC4)nc(C)n3)cc2c1`, the “Percent Effect” value (30.3 µM, […]) is reported as -59.5%.

For `Cc1nc(-c2ccc(F)c(F)c2)cc(C2CCNCC2)n1.Cl`, the “Percent Effect” value (30.3 µM, […]) was 47.49%.

In the case of `CN(Cc1cc2cc(F)ccc2[nH]1)C(=O)C1CC(=O)N(C2CCCC2)C1` (stereo not given), the “Percent Effect” value (30.3 µM, […]) is reported as 9.704%.

For `Cc1nc(-c2ccc(F)cc2)cc(C2CCNCC2)n1`, the “Percent Effect” value (30.3 µM, […]) was 99.23%.

For `Cc1nc(C2CCNCC2)cc(N(C)Cc2cc3cc(F)ccc3[nH]2)n1`, the “Percent Effect” value (30.3 µM, […]) was 78.55%.

`Cc1c(CN(C)c2cc(C3CCCNC3)ncn2)[nH]c2ccccc12` (stereo not given) was tested, and the “Percent Effect” value (30.3 µM, […]) was 16.72%.

For `CCN(Cc1ccncc1)c1cc(C2CCCNC2)nc(C)n1` (stereo not given), the “Percent Effect” value (30.3 µM, […]) was -18.58%.

In the case of `Cc1ccc(-c2cc(C3CCNCC3)nc(C)n2)cc1.Cl`, the “Percent Effect” value (30.3 µM, […]) is reported as 14.23%.

In the case of `CCN(Cc1ccncc1)c1cc(C2CCNCC2)nc(C)n1`, the “Percent Effect” value (30.3 µM, […]) is reported as 4.844%.
